According to PubChem BioAssay (EPA / NIEHS):
Where “and” joins values, the source holds several entries; their conditions need not be identical. Identical values can stand only once. More than one record can exist for a structure, and the calls need not agree. Calls of active or inactive are those of the source. How the source made its calls: active means hit-call score of the fitted dose curve at least 0.9, where 1 is the maximum; inactive means score below 0.9.

Assay: ATG_SREBP_CIS: Attagene CIS-FACTORIAL HepG2 Assay for human Sterol Regulatory Element Binding (SREBP) (AID 2282962)
Settings: HepG2 Attagene cis-factorial SREBP reporter, mRNA; actives raise or lower the signal
Procedure: ATG_CIS is a cell-based, multiplexed-readout assay that uses HepG2, a human liver cell line, with measurements taken at 24 hours after chemical dosing in a 24-well plate.ATG_SREBP_CIS is one of 52 assay component(s) measured or calculated from the ATG_CIS assay. It is designed to make measurements of mRNA induction, a form of inducible reporter, as detected with fluorescence intensity signals by Reverse transcription polymerase chain reaction (RT-PCR) and Capillary electrophoresis technology.Data from the assay component ATG_SREBP_CIS was analyzed into 1 assay endpoint. This assay endpoint, ATG_SREBP_CIS, was analyzed with bidirectional fitting relative to DMSO as the negative control and baseline of activity. Using a type of inducible reporter, measures of mRNA for gain or loss-of-signal activity can be used to understand the reporter gene at the transcription factor-level as they relate to the gene SREBF1. Furthermore, this assay endpoint can be referred to as a primary readout, because this assay has produced multiple assay endpoints where this one serves a reporter gene function. To generalize the intended target to other relatable targets, this assay endpoint is annotated to the dna binding intended target family, where the subfamily is basic helix-loop-helix leucine zipper.
Human liver HepG2 cells are transiently transfected with multiple reporter transcription units (MRTUs) in 6-well plates using FuGene 6 reagent (Roche; 3 ml FuGene/1 mg DNA). The MRTU constructs are regulated by a cis-regulating element (promoter). […] A major difference between the CIS and TRANS system is that in CIS activities of endogenous TFs are measured, whereas the TRANS assay evaluates changes in activities of exogenous, chimeric NR-Gal4 proteins. […] At the end of 24 hour incubation, total RNA was isolated using TriZol reagent (Invitrogen). The isolated RNA is then reverse-transcribed using oligo(dT) primer and Mo-MLV reverse transcriptase (Invitrogen) with DNAse I (Ambion) treatment for 30 min. The one-tenth of the produced cDNA was amplified by PCR using Taq DNA polymerase (Invitrogen) and two reporter sequence-specific primers. The PCR products were fluorescently labeled by primer extension with 6-arboxyfluorescein (6-FAM) 5'-labeled reporter sequence-specific primer (2 min at 95 C, 20 s at 68 C and 10 min at 72 C) and these products were digested with 5U of HpaI (New England Biolabs) for 2h at 37 C. The fragments were purified using Qiaquick PCR columns (Qiagen), analyzed on an ABI 3130xL genetic analyzer (Applied Biosystems) with peak positions identified by using a set of X-rhodamine (ROX)-labeled MapMarker1000 molecular weight standards (BioVentures). The raw capillary electrophoresis data was processed using Attagraph software (Attagene).

SMILES	outcome	AC50
Cc1ccccc1OCC(=O)O	inactive	
CCC1CO1 (stereo not given)	inactive	
COc1cc([N+](=O)[O-])ccc1N	inactive	
CCCCC(CC)C(=O)OCCOCCOCCOCCOC(=O)C(CC)CCCC (stereo not given)	inactive	
CCOC=O	inactive	
CCCCCCCC(OC)OC	inactive	
O=CC(F)(F)C(F)(F)C(F)(F)C(F)F	inactive	
CCc1cccc(CC)c1N(COC)C(=O)CS(=O)(=O)O	inactive	
CCCCCCCCCCCC	inactive	
CN(C)c1ccc(C(=C2C=CC(=[N+](C)C)C=C2)c2ccccc2)cc1	inactive	9.9 µM (active)
CCCCCCc1ccc(N)cc1	inactive	
Oc1cc2ccccc2cc1O	inactive	
CCCCCCCCCCCCCC[n+]1ccccc1		2.7 µM (active)
CCCCC=O	inactive	
O=S(=O)(O)C(F)(F)C(F)(F)C(F)(F)C(F)(F)C(F)(F)C(F)(F)C(F)(F)C(F)(F)C(F)(F)C(F)(F)F	inactive	
CCC(=O)O	inactive	
CC1COCc2cc3c(cc21)C(C)(C)C(C)C3(C)C (stereo not given)	inactive	
Brc1cc(Br)c(Oc2c(Br)cc(Br)c(Br)c2Br)cc1Br	inactive	
FC(F)(F)C1(F)C(F)(F)C(F)(F)C(F)(F)C(F)(C(F)(F)F)C1(F)F (stereo not given)	inactive	

SMILES	outcome	AC50
CC=O	inactive	
COc1cc(OC)nc(NC(=O)NS(=O)(=O)Nc2ccccc2C(=O)N(C)C)n1	inactive	
c1cc[nH]c1	inactive	
CN(C)CCOC(c1ccccc1)c1ccccc1		45.5 µM (active)
Cc1cc(C(C)(C)C)c(O)c(C(C)(C)C)c1		33.4 µM (active) and 60 µM (active)
CCCCCCCCCCCC(=O)O		52.7 µM (active) and 60 µM (active)
O=S(=O)(O)c1ccccc1	inactive	
C=COC(=O)C(C)(C)CCCCCC	inactive	
CCCCCCCCCCCC[N+](C)(C)Cc1ccccc1	inactive	
CCCCCCCCCCCCOC(=O)c1cc(O)c(O)c(O)c1		2.85 µM (active)
O=S(=O)(O)c1ccc2cc(O)ccc2c1	inactive	
CC(C)c1c(C(=O)Nc2ccccc2)c(-c2ccccc2)c(-c2ccc(F)cc2)n1CC[C@@H](O)C[C@@H](O)CC(=O)O	inactive	0.156 µM (active)
CCCCCCCCCCCC[N+](C)(C)CCCCCCCCCCCC	inactive	
COc1ccc(C#N)cc1	inactive	
OCC1CCC(CO)CC1 (stereo not given)	inactive	
C=CC(=O)OCCN(CC)CC		61.8 µM (active)
NCc1cccc(CN)c1	inactive	
C[C@]12CC[C@@H]3c4ccc(O)cc4CC[C@H]3[C@@H]1C[C@@H](O)[C@@H]2O	inactive	
CCC(=O)C=Cc1ccc(OC)cc1	inactive	
